Laboratory results: PubChem BioAssay (EPA / NIEHS)
Results filed as inconclusive are left out. Activity calls are given as the source filed them. The calls were made as follows, unless noted: active = hit-call score of the fitted dose curve at least 0.9, where 1 is the maximum; inactive = score below 0.9.

What was measured:
[1] = CCTE_Harrill_HTTr_Viability_MCF7: CCTE's 6-hour Cell Viability Assessment for the High-Throughput Transcriptomics (HTTr) Platform, in MCF-7 cells cultured in DMEM + 10% fetal bovine serum, Harrill Lab (AID 2284010)
Procedure, shortened: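 Read-out is propidium iodide gain of signal by high-content imaging, reflecting membrane integrity loss. Measurements are taken 6 h after dosing, eight concentrations per chemical, with DMSO serving as baseline for bidirectional curve fitting.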

[2] = CCTE_Harrill_HTTr_Apoptosis_MCF7: CCTE's 6-hour Apoptosis Assessment for the High-Throughput Transcriptomics (HTTr) Platform, in MCF-7 cells cultured in DMEM + 10% fetal bovine serum, Harrill Lab (AID 2284011)
Procedure, shortened: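 MCF-7 (DMEM + 10% FBS), 384-well; 8-pt dilution series, 6 h chemical exposure; caspase-3/7 activation via CellEvent Caspase 3/7 Green, HCI; bidirectional fit vs DMSO.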

[3] = CCTE_Harrill_HTTr_CellCount_MCF7: CCTE's Cell Proliferation Assessment for the High-Throughput Transcriptomics (HTTr) Platform, Harrill Lab (AID 2284012; active = hit-call score of the fitted dose curve at least 0.9, where 1 is the maximum;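 also: cells exposed to compound for six hours; intended direction is loss of nuclei count meaning fewer cells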)
Procedure, shortened: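 Cell count served as viability reporter: loss of Hoechst-stained nuclei, counted by high content imaging, marks decreased growth or survival. Exposure was 6 h in MCF-7 cells across eight concentrations, with DMSO as baseline.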

Clc1ccc(COC(Cn2ccnc2)c2ccc(Cl)cc2Cl)cc1 (centres undefined)
outcome [1]: inactive
outcome [2]: inactive
outcome [3]: inactive

CC1(C)Cc2cccc(O)c2O1
outcome [1]: inactive
outcome [2]: inactive
outcome [3]: inactive

CC1(C)CCC(Cc2ccc(Cl)cc2)C1(O)Cn1cncn1 (centres undefined)
outcome [1]: inactive
outcome [2]: inactive
outcome [3]: inactive

COc1ccc(C=O)cc1OC
outcome [1]: inactive
outcome [2]: inactive
outcome [3]: inactive

CCC[CH2][Sn]([CH2]CCC)([CH2]CCC)[O]C(=O)c1ccccc1
AC50 [1]: 15.6 µM (active)
AC50 [2]: 11.5 µM (active)
AC50 [3]: 17.9 µM (active)

ClC(Cl)=C(Cl)C(Cl)=C(Cl)Cl
outcome [1]: inactive
outcome [2]: inactive
outcome [3]: inactive

O=C(O)C(F)(F)C(F)(F)C(F)(F)C(F)(F)C(F)(F)C(F)(F)F
outcome [1]: inactive
outcome [2]: inactive
outcome [3]: inactive

CCc1ccccc1C
outcome [1]: inactive
outcome [2]: inactive
outcome [3]: inactive

CCOC(=O)Nc1cccc(OC(=O)Nc2ccccc2)c1
outcome [1]: inactive
outcome [2]: inactive
outcome [3]: inactive

CC1CCCCC1NC(=O)Nc1ccccc1 (centres undefined)
outcome [1]: inactive
outcome [2]: inactive
outcome [3]: inactive

Nc1ccc(N=Nc2ccc(-c3ccc(N=Nc4c(S(=O)(=O)O)cc5cc(S(=O)(=O)O)c(N=Nc6ccccc6)c(O)c5c4N)cc3)cc2)c(N)c1
outcome [1]: inactive
outcome [2]: inactive
outcome [3]: inactive

C[C@@H](Oc1ccc(Cl)cc1Cl)C(=O)O
outcome [1]: inactive
outcome [2]: inactive
outcome [3]: inactive

Clc1ccc(C2(Cn3cncn3)CC(Br)CO2)c(Cl)c1 (centres undefined)
outcome [1]: inactive
outcome [2]: inactive
outcome [3]: inactive

O=C(Cc1ccccc1)c1ccccc1
outcome [1]: inactive
outcome [2]: inactive
outcome [3]: inactive

C[C@H]1O[C@@H](O[C@H]2[C@@H](O)C[C@H](O[C@H]3[C@@H](O)C[C@H](O[C@H]4CC[C@@]5(C)[C@H](CC[C@@H]6[C@@H]5CC[C@]5(C)[C@@H](C7=CC(=O)OC7)CC[C@]65O)C4)O[C@@H]3C)O[C@@H]2C)C[C@H](O)[C@@H]1O
outcome [1]: inactive
outcome [2]: inactive
outcome [3]: inactive

C[C@@H]1C[C@@H]([C@H](O)CC2CC(=O)NC(=O)C2)C(=O)[C@@H](C)C1
outcome [1]: inactive
outcome [2]: inactive
outcome [3]: inactive

CCC1(c2ccc(N)cc2)CCC(=O)NC1=O (centres undefined)
outcome [1]: inactive
outcome [2]: inactive
outcome [3]: inactive

O=c1[nH]c(=O)[nH]c(=O)[nH]1
outcome [1]: inactive
outcome [2]: inactive
outcome [3]: inactive
